Test systems include DU-145 prostate; K-562 leukemia; MALME-3M melanoma; MDA-MB-231 breast; RXF 393 renal; SF-268 CNS; SF-295 CNS; SF-539 CNS; UACC-257 melanoma; M14 melanoma; HCT-15 colon; HT29 colon; SNB-75 CNS; SNB-19 CNS; U251 CNS; SK-MEL-5 melanoma; UACC-62 melanoma; LOX IMVI melanoma; SK-MEL-28 melanoma; PC-3 prostate.
Test in all cases: NCI-60 one-dose screen, 48 h (100 = growth as untreated, 0 = no growth, -100 = all killed)
Holding throughout (settings): 10 µM unless noted

The results in this text go back to PubChem BioAssay (NCI).

About 83,000 compounds went through this panel and 20% of them were active in at least one assay; those are over-represented in the sample as a whole.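 48-hour exposure, single concentration, 96-well plates; percent growth endpoint where 0 means no net growth. Active: below 10.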 Unmarked numbers belong to inactive results. Active and inactive are the calls of the source.

`O=P(O)(O)OCC1OC(n2cnc3c(NCc4ccco4)ncnc32)C(O)C1O` (stereo unspecified): the growth is -58.5% (active) with DU-145 prostate; 63.3% in the assay on K-562 leukemia; 87.4% in the assay on MALME-3M melanoma; -21.5% (active) with MDA-MB-231 breast; 4.85% (active) with RXF 393 renal; 29.3% in the assay on SF-268 CNS. The growth in the assay with SF-295 CNS is 34.7%; in the assay with SF-539 CNS it was 16.1%; in the assay on UACC-257 melanoma, 77.6%; with M14 melanoma it was 34.5%; with HCT-15 colon, 5.11% (active); with HT29 colon, 16.7%. Moreover, the growth with SNB-75 CNS is 8.93% (active); in the assay with SNB-19 CNS, 31.9%; in the assay with U251 CNS, 38.3%; with SK-MEL-5 melanoma it was 40.2%; in the assay on UACC-62 melanoma it was 45.4%; in the assay on LOX IMVI melanoma it was -30.9% (active). Also, the growth in the assay with SK-MEL-28 melanoma was 87%.
Turning to `CCOc1ccc(-n2nc(C(=O)NCc3ccccc3OC)nc2-c2cc(OC)c(OC)c(OC)c2)cc1`, the growth in the assay on DU-145 prostate was 65.2%; with K-562 leukemia, 22.1%; with MALME-3M melanoma, 87.5%; in the assay with MDA-MB-231 breast, 17.8%; in the assay on RXF 393 renal, 43.5%; in the assay on SF-268 CNS it was 54.1%. The growth is 34.8% in the assay on SF-295 CNS; 49.2% in the assay on SF-539 CNS; 62.7% in the assay on UACC-257 melanoma; 42.2% in the assay with M14 melanoma; 29% with HCT-15 colon; 40.6% in the assay with HT29 colon. In addition, the growth with SNB-75 CNS is 30%; with SNB-19 CNS, 45.2%; in the assay with U251 CNS, 42.5%; in the assay with SK-MEL-5 melanoma it was -1.22% (active); in the assay with UACC-62 melanoma, 37%; with LOX IMVI melanoma, 36.3%. The growth in the assay on SK-MEL-28 melanoma is 36.6%.
Turning to `C=C1CC[C@@H]2[C@](C)(COC(C)=O)[C@H](OC(C)=O)CC[C@@]2(C)[C@@H]1CC(Nc1ccc(S(=O)(=O)NC(C)=O)cc1)C1=CCOC1=O` (stereo partly specified), the growth with DU-145 prostate was 0.37% (active); with K-562 leukemia, 4.81% (active); in the assay on MALME-3M melanoma it was -43.6% (active); in the assay on MDA-MB-231 breast it was -38.7% (active); in the assay on RXF 393 renal it was -75.8% (active); with SF-268 CNS, 6.72% (active). In addition, the growth is 58.4% in the assay with SF-295 CNS; -76.7% (active) with SF-539 CNS; -10.6% (active) with UACC-257 melanoma; -35.1% (active) with M14 melanoma; -49.5% (active) in the assay on HCT-15 colon; -69.9% (active) in the assay on HT29 colon. Also, the growth was 26.3% with SNB-75 CNS; 23% in the assay on SNB-19 CNS; -65.5% (active) with U251 CNS; 7.36% (active) with SK-MEL-5 melanoma; -12.5% (active) in the assay on UACC-62 melanoma; -85.8% (active) in the assay on LOX IMVI melanoma. The growth in the assay with SK-MEL-28 melanoma is -36.6% (active).
Regarding `O=C(Cc1ccc(/C=C/C(=O)c2ncc[nH]2)cc1)Nc1cc(C(F)(F)F)cc(C(F)(F)F)c1`, the growth is 86.2% in the assay with DU-145 prostate; 18.9% with K-562 leukemia; 92.1% with MALME-3M melanoma; 92.6% in the assay on MDA-MB-231 breast; 67.8% in the assay with RXF 393 renal; 88.2% with SF-268 CNS. For the same molecule, the growth in the assay with SF-295 CNS is 93.7%; in the assay with SF-539 CNS, 73.7%; in the assay on UACC-257 melanoma it was 100%; with M14 melanoma, 89.6%; in the assay on HCT-15 colon it was 62.4%; in the assay with HT29 colon, 26.3%. Moreover, the growth in the assay with SNB-75 CNS was 79%; with SNB-19 CNS it was 77.3%; with U251 CNS it was 38.5%; with SK-MEL-5 melanoma it was 93.1%; in the assay with UACC-62 melanoma, 80.9%; with LOX IMVI melanoma it was 34.5%. Besides, the growth with SK-MEL-28 melanoma was 104%.
Consider `CSc1nn2c(-c3ccc4ccccc4c3)ccnc2c1C#N`, for which the growth with DU-145 prostate was 43%; with K-562 leukemia, 11.1%; with MALME-3M melanoma, 10.1%; in the assay on MDA-MB-231 breast, 27.3%; in the assay with RXF 393 renal, 19%; with SF-268 CNS it was 45.3%. Also, the growth is 8.45% (active) in the assay on SF-295 CNS; 26.3% in the assay on SF-539 CNS; 63% in the assay on UACC-257 melanoma; 5.19% (active) in the assay on M14 melanoma; 15.4% in the assay on HCT-15 colon; 2.83% (active) in the assay on HT29 colon. For the same molecule, the growth with SNB-75 CNS is -7.71% (active); with SNB-19 CNS, 18.3%; in the assay with U251 CNS, 6.98% (active); with SK-MEL-5 melanoma it was 10.1%; with UACC-62 melanoma, 18.8%; in the assay with LOX IMVI melanoma, 21.7%. The growth in the assay with SK-MEL-28 melanoma was 38.9%.
For the molecule `COc1cc(OC)c(C(=O)C(CN(C)C)CN(C)C)cc1OC`, the growth in the assay on DU-145 prostate is 87.3%; in the assay with K-562 leukemia, -42.3% (active); with MALME-3M melanoma, -87.8% (active); in the assay with MDA-MB-231 breast, -59.7% (active); in the assay on RXF 393 renal, -75% (active); in the assay with SF-268 CNS, 99.1%. Moreover, the growth was 101% with SF-295 CNS; 67.7% in the assay with SF-539 CNS; 8.98% (active) in the assay with UACC-257 melanoma; -31.6% (active) in the assay with M14 melanoma; -52.4% (active) in the assay on HCT-15 colon; 2.66% (active) with HT29 colon. The growth with SNB-75 CNS was 91.4%; in the assay with SNB-19 CNS it was 102%; in the assay with PC-3 prostate, 94.5%; in the assay on SK-MEL-5 melanoma, 101%; with UACC-62 melanoma it was 19.2%; in the assay on LOX IMVI melanoma, -68.8% (active). For the same molecule, the growth with SK-MEL-28 melanoma was 21.8%.
Regarding `O=C(CSc1nc(-c2ccccc2)cc(=O)[nH]1)Nc1nc(-c2ccccc2)cs1`, the growth is 97.8% with DU-145 prostate; 87.7% in the assay on K-562 leukemia; 110% in the assay on MALME-3M melanoma; 116% in the assay with MDA-MB-231 breast; 87.4% with RXF 393 renal; 93.8% with SF-268 CNS. For the same molecule, the growth with SF-295 CNS is 76.4%; in the assay on SF-539 CNS, 113%; in the assay with UACC-257 melanoma, 94.6%; in the assay on M14 melanoma it was 117%; with HCT-15 colon, 89.7%; in the assay with HT29 colon, 99.1%. Further, the growth was 85.9% in the assay with SNB-75 CNS; 99.9% in the assay with U251 CNS; 78.8% with PC-3 prostate; 85.7% in the assay with SK-MEL-5 melanoma; 69.1% in the assay with UACC-62 melanoma; 96.6% in the assay on LOX IMVI melanoma. Further, the growth with SK-MEL-28 melanoma was 111%.
Regarding `COc1ccc(Nc2ncccc2/C=C/C(=O)c2cc(OC)c(OC)c(OC)c2)cc1`, the growth is 6.98% (active) in the assay on DU-145 prostate; -26.3% (active) in the assay on K-562 leukemia; -5.45% (active) with MALME-3M melanoma; 17.3% in the assay on MDA-MB-231 breast; -61% (active) in the assay on RXF 393 renal; -33.2% (active) in the assay on SF-268 CNS. In addition, the growth was 17% with SF-295 CNS; -51.1% (active) with SF-539 CNS; -89.7% (active) with UACC-257 melanoma; -53.4% (active) in the assay with M14 melanoma; -57.2% (active) with HCT-15 colon; -66.8% (active) with HT29 colon. Further, the growth was 21.4% with SNB-75 CNS; -95.8% (active) in the assay with U251 CNS; -15.1% (active) in the assay with PC-3 prostate; -25.8% (active) in the assay with SK-MEL-5 melanoma; -24% (active) with UACC-62 melanoma; -63.6% (active) in the assay on LOX IMVI melanoma.
